In PubChem BioAssay (NCATS):
Records with an inconclusive call do not appear. The source made the active and inactive calls. Calls come from the whole dose curve; as a rule, active = well fitted inhibition curve with a large enough effect; inconclusive = small, poorly fitted or top-dose-only effect; inactive = flat fitted curve, though single readings scatter.

Tests used:
CRL-7250 = normal cell line; test: Cytotoxic Profiling of Annotated Libraries Using Quantitative High-Throughput Screening (AID 1296008); conditions: Five cell lines viability, CellTiter-Glo ATP luminescence, 48-72 h; max response: hits give low values; for max response: % is set by controls: 0 for no effect and ±100 for the full control effect
Summary of the method: (§1)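 Compounds were pin-transferred onto cells and incubated 48 or 72 hr at 37 degree Celsius, 95% humidity. CellTiter-Glo was added, plates sat 10 min at room temperature, then ATP-coupled luminescence was imaged as the viability read-out.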

HEK293 = test: as above; conditions: Five cell lines viability, CellTiter-Glo ATP luminescence, 48-72 h; max response: hits give low values
Summary of the method: as §1

HaCat [1] = test: as above; conditions: Five cell lines viability, CellTiter-Glo ATP luminescence, 48-72 h; max response: hits give low values
Summary of the method: as §1

KB-3-1 = test: as above; conditions: Five cell lines viability, CellTiter-Glo ATP luminescence, 48-72 h; max response: hits give low values
Summary of the method: as §1

NIH3T3 = test: as above; conditions: Five cell lines viability, CellTiter-Glo ATP luminescence, 48-72 h; max response: hits give low values
Summary of the method: as §1

HACAT [2] = test: qHTS assay to identify novel small-molecules to repurpose for Merkel cell carcinoma treatment (AID 1296009); conditions: MCC and control cell lines, CellTiter-Glo viability, 72 h; at 44.8 µM (top of the series) unless noted
Summary of the method: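 qHTS format: cells treated with library compounds in DMSO across 8 (NPC) or 11 (MIPE) concentrations. Readout after 72 hr at 37 degree celsius was CellTiter-Glo luminescence.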

Measured: max response
Note: nearly all actives have a fitted effect of over 60% in size.

O=C(O)/C=C(\CC(=O)O)C(=O)O
inactive: CRL-7250 4.3% | HEK293 | HaCat [1] | KB-3-1 -12.2% | NIH3T3 | HACAT [2]

C[C@@H](C1=C(CCN(C)C)Cc2ccccc21)c1ccccn1
inactive: CRL-7250 | HEK293 -25.1% | HaCat [1] | KB-3-1 -6.09% | NIH3T3 1.99% | HACAT [2]

CCCCCC[C@@H](CCC)C(=O)O
inactive: CRL-7250 -4.37% | HEK293 | HaCat [1] | KB-3-1 -12.3% | NIH3T3 | HACAT [2]

Cc1nc([N+](=O)[O-])cn1-c1ccc([N+](=O)[O-])cc1
inactive: CRL-7250 1.02% | HEK293 0.842% | HaCat [1] | KB-3-1 5.55% | NIH3T3 | HACAT [2]

O=C(O)c1[nH]n(-c2ccc(S(=O)(=O)O)cc2)c(=O)c1N=Nc1ccc(S(=O)(=O)O)cc1
inactive: CRL-7250 0.833% | HEK293 1.51% | HaCat [1] | KB-3-1 3.04% | NIH3T3 -0.37% | HACAT [2]

COc1cc(C=O)ccc1O
inactive: CRL-7250 -1.68% | HEK293 -1.3% | HaCat [1] | KB-3-1 -6.73% | NIH3T3 -0.279% | HACAT [2]

CC(C(=O)O)c1ccc(/C=C2\CCCCC2=O)cc1 (centres undefined)
inactive: CRL-7250 1.18% | HEK293 -12.2% | HaCat [1] | KB-3-1 | NIH3T3 3.05% | HACAT [2]

CN1C(=O)CC(C)(c2ccccc2)C1=O (centres undefined)
inactive: CRL-7250 -0.376% | HEK293 1.84% | HaCat [1] | KB-3-1 -1.96% | NIH3T3 | HACAT [2]

C=CCOc1cc(Cl)ccc1C(=O)NCCN(CC)CC
inactive: CRL-7250 -3.78% | HEK293 -33.1% | HaCat [1] | KB-3-1 6.3% | NIH3T3 1.31% | HACAT [2]
